The whole screen tested about 5,500 compounds, of which about 2,000 (36%) were called active. Another 18% or so got no clear call; they are omitted. Cut-off read from the data, not from the text of the source: active = normalized growth mostly below about 0.91 (no sharp cut-off); inconclusive = no clear call, values can overlap the other calls; inactive = mostly above about 0.92. The list shows a part of the results.
Assay: chemical genetic growth profiling, strain panel (AID 1159580);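 note: tested at 20 µM; growth read once vehicle control cultures reached saturation at 30 °C; 1 = growth at the plate median or of vehicle wells; lower values mean less growth of the strain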
Conditions: growth OD
[1] = S. cerevisiae deletion strains, locus YAL013W, strain DEP1, active compounds read low
[2] = S. cerevisiae deletion strains, locus YAL040C, strain CLN3, active compounds read low
[3] = S. cerevisiae deletion strains, locus YCL061C, strain MRC1 (second series), active compounds read low
[4] = S. cerevisiae deletion strains, locus YDR150W, strain NUM1, active compounds read low
[5] = S. cerevisiae deletion strains, locus YDR363W, strain ESC2, active compounds read low
[6] = S. cerevisiae deletion strains, locus YER002W, strain NOP16, active compounds read low
[7] = S. cerevisiae deletion strains, locus YGR078C, strain PAC10, active compounds read low
[8] = S. cerevisiae deletion strains, locus YJR075W, strain HOC1, active compounds read low
[9] = S. cerevisiae deletion strains, locus YMR263W, strain SAP30, active compounds read low
[10] = S. cerevisiae deletion strains, locus YNL153C, strain GIM3, active compounds read low
[11] = S. cerevisiae deletion strains, locus YNL175C, strain NOP13, active compounds read low
[12] = S. cerevisiae deletion strains, locus YNL197C, strain WHI3, active compounds read low
[13] = S. cerevisiae deletion strains, locus YNL224C, strain SQS1, active compounds read low
[14] = S. cerevisiae deletion strains, locus YOR083W, strain WHI5 (second series), active compounds read low
[15] = S. cerevisiae deletion strains, locus YPL055C, strain LGE1, active compounds read low
[16] = S. cerevisiae deletion strains, locus YGR229C, strain SMI1, active compounds read low
[17] = S. cerevisiae deletion strains, locus YNL128W, strain TEP1, active compounds read low
[18] = S. cerevisiae deletion strains, locus YNL322C, strain KRE1, active compounds read low
[19] = S. cerevisiae deletion strains, locus YPL241C, strain CIN2, active compounds read low
[20] = S. cerevisiae deletion strains, locus YBR229C, strain ROT2, active compounds read low
[21] = S. cerevisiae deletion strains, locus YDL101C, strain DUN1, active compounds read low
[22] = S. cerevisiae deletion strains, locus YEL061C, strain CIN8, active compounds read low
[23] = S. cerevisiae deletion strains, locus YHR030C, strain SLT2, active compounds read low
[24] = S. cerevisiae deletion strains, locus YHR087W, strain rtc3, active compounds read low
[25] = S. cerevisiae deletion strains, locus YJL187C, strain SWE1, active compounds read low
[26] = S. cerevisiae deletion strains, locus YJR043C, strain POL32, active compounds read low
[27] = S. cerevisiae deletion strains, locus YLR039C, strain RIC1, active compounds read low
[28] = S. cerevisiae deletion strains, locus YLR058C, strain SHM2 (second series), active compounds read low
[29] = S. cerevisiae deletion strains, locus YLR085C, strain ARP6, active compounds read low
[30] = S. cerevisiae deletion strains, locus YLR262C, strain YPT6, active compounds read low
[31] = S. cerevisiae deletion strains, locus YML094W, strain GIM5, active compounds read low
[32] = S. cerevisiae deletion strains, locus YMR219W, strain ESC1, active compounds read low
[33] = S. cerevisiae deletion strains, locus YNL298W, strain CLA4 (second series), active compounds read low
[34] = S. cerevisiae deletion strains, locus YNR030W, strain Alg12, active compounds read low
[35] = S. cerevisiae deletion strains, locus YPR135W, strain CTF4, active compounds read low

Measured: normalized growth

O=C(O)C1C2CCC(O2)C1C(=O)O (configuration not stated)
inactive: [1] 1.04 | [2] 0.983 | [3] 1 | [4] 1 | [5] 1 | [6] 0.996 | [7] 0.985 | [8] 1.02 | [9] 0.995 | [10] 1 | [11] 1.01 | [12] 0.998 | [13] 1.02 | [14] 1.06 | [15] 1.06

CC1(C(=O)O)C2CCC(O2)C1(C)C(=O)O (configuration not stated)
inactive: [2] 0.902 | [3] 0.984 | [5] 0.982 | [7] 0.985 | [16] 1 | [8] 1.03 | [17] 0.943 | [10] 0.886 | [18] 0.989 | [15] 1.04 | [19] 0.97
active: [6] 0.914 | [11] 0.904 | [12] 0.884 | [13] 0.914 | [14] 0.833

CCOC(=O)c1cc(C)nc(Sc2ccccc2)c1C#N
active: [1] 0.931 | [20] 0.889 | [21] 0.897 | [7] 0.763 | [24] 0.787 | [25] 0.854 | [26] 0.91 | [8] 0.573 | S. cerevisiae deletion strains, locus YKL190W, strain CNB1, active compounds read low 0.898 | [28] 0.858 | [32] 0.877 | [9] 0.907 | [10] 0.916 | [33] 0.785 | [18] 0.885 | [34] 0.746 | [19] 0.83
inactive: [4] 0.852 | [22] 0.917 | [23] 0.841 | [27] 0.895 | [29] 0.787 | [30] 0.86 | [31] 0.917 | S. cerevisiae deletion strains, locus YMR307W, strain GAS1, active compounds read low 0.754 | [15] 0.844 | [35] 1.12

CCOC(=O)COc1nc(-c2cccs2)cc(C(F)(F)F)c1C#N
inactive: [1] 0.995 | [20] 0.97 | S. cerevisiae deletion strains, locus YCL061C, strain MRC1, active compounds read low 1 | [21] 0.963 | [4] 0.975 | [22] 0.975 | [7] 0.978 | [16] 0.989 | [23] 0.827 | [24] 0.961 | [25] 0.966 | [26] 1.01 | [8] 0.979 | [27] 0.946 | [28] 0.972 | [29] 0.949 | [30] 0.991 | [31] 0.922 | [32] 0.988 | [9] 1.04 | [17] 0.982 | [10] 0.98 | [33] 0.932 | [18] 0.98 | [34] 0.967 | [15] 0.971 | [19] 1.08 | [35] 0.943 | S. cerevisiae strains, strain wild type, active compounds read low 0.965

— PubChem BioAssay AID1159580 (chemical genetic matrix, 2015)
